Test results reported in the supplement of paper PMC11732987, “Enantioselective OTUD7B fragment discovery through chemoproteomics screening and high-throughput optimisation” (Communications Chemistry, 2025).

Experiments:
Experiment in all cases: log2 ratio of Biotin-Ahx-Ub-VS probe labelling (fragment/DMSO); higher = less target engagement (more negative = stronger competition), active = hit call of the paper (q ≤ 0.05, log2 ratio ≤ -1)
Conditions in all cases: compound concentration: 200 uM; treatment time: 3 h
OTUD6B = target: T1, OTUD6B (UniProt Q8N6M0)
T1 sequence (whole entry): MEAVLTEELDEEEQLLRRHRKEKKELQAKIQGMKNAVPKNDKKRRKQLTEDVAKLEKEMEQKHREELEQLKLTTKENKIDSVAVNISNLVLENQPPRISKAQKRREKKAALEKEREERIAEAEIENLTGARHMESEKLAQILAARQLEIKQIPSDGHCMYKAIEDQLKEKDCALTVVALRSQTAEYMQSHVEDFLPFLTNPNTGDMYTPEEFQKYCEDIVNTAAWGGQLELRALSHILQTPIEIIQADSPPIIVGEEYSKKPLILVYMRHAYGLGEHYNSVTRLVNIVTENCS
Procedure, shortened: (§1)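 Global-median-normalised Spectronaut label-free quantities were compared by unpaired t-test, and values are average log2 ratios of fragment over vehicle. Only proteins with ≥2 unique peptides were used. HEK293T lysate (495 µg per sample) was treated in triplicate with fragment at 200 µM or vehicle for 3 h and then with Biotin-Ahx-Ub-VS at 0.5 µM final for 1 h. Labelled DUBs were then NeutrAvidin-enriched, digested with LysC and trypsin, and run by diaPASEF LC-MS/MS.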

OTUD7B = target: T2, OTUD7B (UniProt Q6GQQ9)
T2 sequence (whole entry): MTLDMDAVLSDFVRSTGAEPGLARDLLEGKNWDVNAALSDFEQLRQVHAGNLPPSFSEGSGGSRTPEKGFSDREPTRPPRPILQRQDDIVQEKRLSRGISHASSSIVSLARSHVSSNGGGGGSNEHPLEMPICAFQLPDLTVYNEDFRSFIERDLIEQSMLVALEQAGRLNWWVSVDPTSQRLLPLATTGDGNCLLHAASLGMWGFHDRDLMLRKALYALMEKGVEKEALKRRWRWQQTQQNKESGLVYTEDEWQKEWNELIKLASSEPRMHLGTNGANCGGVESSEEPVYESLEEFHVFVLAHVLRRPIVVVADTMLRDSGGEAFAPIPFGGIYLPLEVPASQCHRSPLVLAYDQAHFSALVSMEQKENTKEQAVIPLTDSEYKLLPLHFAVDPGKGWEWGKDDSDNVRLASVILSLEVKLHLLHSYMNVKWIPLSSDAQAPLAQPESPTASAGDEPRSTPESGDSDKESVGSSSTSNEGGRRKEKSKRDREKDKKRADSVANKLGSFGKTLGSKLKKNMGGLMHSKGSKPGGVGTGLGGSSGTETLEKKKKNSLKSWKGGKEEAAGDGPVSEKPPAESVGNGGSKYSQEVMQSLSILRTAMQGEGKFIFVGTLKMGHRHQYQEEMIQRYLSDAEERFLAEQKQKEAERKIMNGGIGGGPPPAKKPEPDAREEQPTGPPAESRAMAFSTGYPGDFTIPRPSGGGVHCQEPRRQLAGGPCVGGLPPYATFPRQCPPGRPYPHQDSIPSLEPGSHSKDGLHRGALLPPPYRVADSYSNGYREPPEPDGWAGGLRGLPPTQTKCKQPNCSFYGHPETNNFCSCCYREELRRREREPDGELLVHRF
Procedure, shortened: as §1

PRPF8 = PRPF8 (UniProt Q6P2Q9)
Procedure, shortened: as §1

PSMD7 = target: T3, PSMD7 (UniProt P51665)
T3 sequence (whole entry): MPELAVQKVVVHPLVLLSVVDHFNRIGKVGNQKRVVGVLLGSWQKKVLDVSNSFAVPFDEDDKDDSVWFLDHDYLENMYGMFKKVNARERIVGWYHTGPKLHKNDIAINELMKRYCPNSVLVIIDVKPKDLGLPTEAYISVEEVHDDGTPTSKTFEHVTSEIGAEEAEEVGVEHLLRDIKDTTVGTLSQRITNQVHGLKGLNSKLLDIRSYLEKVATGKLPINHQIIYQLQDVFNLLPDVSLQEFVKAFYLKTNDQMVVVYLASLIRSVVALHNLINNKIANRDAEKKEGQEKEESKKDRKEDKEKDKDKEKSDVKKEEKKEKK
Procedure, shortened: as §1

UCHL1 = UCHL1 (UniProt P09936)
Procedure, shortened: as §1

UCHL3 = target: T4, UCHL3 (UniProt P15374)
T4 sequence (whole entry): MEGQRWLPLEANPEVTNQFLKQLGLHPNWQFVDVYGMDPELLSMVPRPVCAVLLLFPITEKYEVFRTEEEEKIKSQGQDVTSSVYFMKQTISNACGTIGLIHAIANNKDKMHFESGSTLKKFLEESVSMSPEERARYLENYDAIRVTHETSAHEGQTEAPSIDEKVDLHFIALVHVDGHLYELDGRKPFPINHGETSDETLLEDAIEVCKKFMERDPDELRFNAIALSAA
Procedure, shortened: as §1

UCHL5 = target: T5, UCHL5 (UniProt Q9Y5K5)
T5 sequence (whole entry): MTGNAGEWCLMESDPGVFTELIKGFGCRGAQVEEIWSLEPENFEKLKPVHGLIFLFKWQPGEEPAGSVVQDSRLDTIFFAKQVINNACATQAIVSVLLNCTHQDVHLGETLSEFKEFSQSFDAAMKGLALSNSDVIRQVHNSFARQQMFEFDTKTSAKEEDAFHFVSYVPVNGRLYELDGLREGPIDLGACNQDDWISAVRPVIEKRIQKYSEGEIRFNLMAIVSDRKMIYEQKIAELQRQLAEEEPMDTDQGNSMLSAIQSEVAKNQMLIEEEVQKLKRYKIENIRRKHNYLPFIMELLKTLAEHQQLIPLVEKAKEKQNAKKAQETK
Procedure, shortened: as §1

USP10 = USP10 (UniProt Q14694)
Procedure, shortened: as §1

USP15 = target: T6, USP15 (UniProt Q9Y4E8)
T6 sequence (whole entry): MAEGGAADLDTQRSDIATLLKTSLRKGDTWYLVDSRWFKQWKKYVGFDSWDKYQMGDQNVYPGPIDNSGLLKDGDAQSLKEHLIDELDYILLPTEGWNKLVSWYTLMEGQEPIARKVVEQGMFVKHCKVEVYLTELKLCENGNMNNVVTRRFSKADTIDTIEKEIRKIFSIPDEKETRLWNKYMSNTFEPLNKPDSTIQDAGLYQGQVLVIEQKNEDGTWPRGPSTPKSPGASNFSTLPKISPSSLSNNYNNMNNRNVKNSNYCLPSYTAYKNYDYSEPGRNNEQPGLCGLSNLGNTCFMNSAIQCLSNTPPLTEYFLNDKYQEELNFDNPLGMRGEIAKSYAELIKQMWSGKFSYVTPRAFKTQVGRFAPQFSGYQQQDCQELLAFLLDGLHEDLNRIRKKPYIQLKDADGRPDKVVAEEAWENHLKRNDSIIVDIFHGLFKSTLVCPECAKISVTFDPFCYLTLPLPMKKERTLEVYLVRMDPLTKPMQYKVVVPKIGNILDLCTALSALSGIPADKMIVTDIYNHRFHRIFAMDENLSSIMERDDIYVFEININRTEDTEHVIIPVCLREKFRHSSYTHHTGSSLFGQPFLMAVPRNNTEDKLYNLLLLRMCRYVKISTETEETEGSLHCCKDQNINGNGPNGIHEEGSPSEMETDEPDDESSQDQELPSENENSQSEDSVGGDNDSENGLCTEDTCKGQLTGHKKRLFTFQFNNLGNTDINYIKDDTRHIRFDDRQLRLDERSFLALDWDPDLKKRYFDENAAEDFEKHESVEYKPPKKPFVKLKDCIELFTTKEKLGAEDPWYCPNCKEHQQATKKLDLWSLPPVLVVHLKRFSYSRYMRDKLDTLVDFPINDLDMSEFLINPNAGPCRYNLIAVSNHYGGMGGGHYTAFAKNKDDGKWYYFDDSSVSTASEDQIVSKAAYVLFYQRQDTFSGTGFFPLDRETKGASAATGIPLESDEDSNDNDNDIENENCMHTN
Procedure, shortened: as §1

Measured: log2 ratio of Biotin-Ahx-Ub-VS probe labelling

USP10, sequence (Q14694 whole entry): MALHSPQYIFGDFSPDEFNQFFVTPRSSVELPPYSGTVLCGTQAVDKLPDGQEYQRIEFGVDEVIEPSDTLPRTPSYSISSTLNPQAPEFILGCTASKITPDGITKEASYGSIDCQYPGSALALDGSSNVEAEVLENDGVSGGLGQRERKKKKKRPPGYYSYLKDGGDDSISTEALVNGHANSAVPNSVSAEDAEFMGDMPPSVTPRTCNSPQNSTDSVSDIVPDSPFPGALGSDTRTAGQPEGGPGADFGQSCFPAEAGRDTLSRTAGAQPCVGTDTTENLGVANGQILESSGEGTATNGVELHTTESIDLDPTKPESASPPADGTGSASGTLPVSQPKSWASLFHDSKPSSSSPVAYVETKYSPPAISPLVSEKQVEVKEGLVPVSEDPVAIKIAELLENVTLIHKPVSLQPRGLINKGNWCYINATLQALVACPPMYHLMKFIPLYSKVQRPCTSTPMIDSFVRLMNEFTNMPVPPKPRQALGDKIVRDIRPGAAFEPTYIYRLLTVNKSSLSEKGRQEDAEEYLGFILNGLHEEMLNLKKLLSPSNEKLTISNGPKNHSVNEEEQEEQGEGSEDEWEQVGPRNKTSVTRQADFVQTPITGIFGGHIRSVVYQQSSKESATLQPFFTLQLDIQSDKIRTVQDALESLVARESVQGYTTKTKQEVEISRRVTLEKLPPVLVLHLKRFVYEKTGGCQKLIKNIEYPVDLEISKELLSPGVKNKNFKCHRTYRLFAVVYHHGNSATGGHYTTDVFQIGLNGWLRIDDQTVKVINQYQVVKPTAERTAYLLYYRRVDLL
UCHL1, sequence (P09936 whole entry, looked up): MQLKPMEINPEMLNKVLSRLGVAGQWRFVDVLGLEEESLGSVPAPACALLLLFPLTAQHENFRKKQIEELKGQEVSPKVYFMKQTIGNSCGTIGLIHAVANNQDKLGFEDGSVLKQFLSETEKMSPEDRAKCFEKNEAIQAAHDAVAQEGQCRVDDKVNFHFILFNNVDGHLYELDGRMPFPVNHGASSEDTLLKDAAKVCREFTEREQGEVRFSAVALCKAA

COc1ccc(C2CCCN2C(=O)CCl)c(OC)c1 (centres undefined)
inactive: OTUD6B -0.302 | OTUD7B -0.122 | PRPF8 0.164 | PSMD7 -0.138 | UCHL5 -0.34 | USP10 -0.166 | USP15 -0.424
active: UCHL1 -1.67 | UCHL3 -1.75
